# Compounds with a hit are over-represented: about 19% of the library has one in this group of screens.
# MCF10A rerep = inducers of DNA re-replication in MCF 10A breast cells; AID 624296; MCF 10A DNA re-replication, Hoechst nuclear intensity, 48 h; 350,000 compounds, 2.9% hits; Potency, µM (series often up to 46.1 µM), without a hit: at the top dose activity, positive = re-replication, hits mostly activators; note: potency is the fitted concentration of half-maximal effect; % of control where 0% means no effect; nearly all actives have a fitted effect of over 50% in size
# DT40 TDP1 CPT = DT40-hTDP1 cell growth loss with CPT; Potency, µM (highest dose often 46.2 µM), for inactives: at the top dose activity change, negative = growth inhibition, actives largely listed as inhibitors; chicken DT40 Tdp1-/-;hTDP1 cells + 20 nM CPT, ATP luminescence, 48 h; AID 686979; 420,000 compounds, 12% hits; note: potency is the fitted concentration of half-maximal effect; % is set by controls: 0 for no effect and ±100 for the full control effect; nearly all actives have a fitted effect of over 55% in size
#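 Chicken DT40 Tdp1-/- cells stably complemented with human TDP1 were seeded at 400 cells/well in medium containing 20 nM camptothecin, exposed to pin-transferred compounds, and grown at 37 °C for at least 48 hr. Viability was read as ATP luminescence.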
# IL-1B inflam inh = blocks inflammasome-driven IL-1 beta release; activity change, % at 57.5 µM; THP-1 LPS/ATP IL-1B secretion, AlphaLISA, 16 h; stronger effect = lower value; 360,000 compounds, 4.7% hits; in the data active = activity change below about -50%; inconclusive = mostly about -30% to -49%; note: % is set by controls: 0 for no effect and ±100 for the full control effect
#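 THP-1 cells pretreated 1 hr with compounds (up to 57.5 uM final), then stimulated with LPS (250 ng/mL final) plus ATP (1.25 mM final); secreted IL-1B measured by AlphaLISA after 16 hr, decreased signal indicating inhibition.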
# Chronic BCR inh = inhibitors of chronic active B-cell receptor signaling | ABC-DLBCL IkBa-CBG/CBR reporter, luminescence ratio, 4 h | Potency, µM (highest dose often 46.1 µM), without a hit: at the highest dose activity change, negative = inhibition, usual class: inhibitors | 340,000 compounds, 0.05% hits; active = well fitted inhibition curve with a large enough effect in the signal ratio, with a control signal flat, not every such curve was filed as active; inconclusive = small, poorly fitted or top-dose-only effect, or effect the other way, or a change in a side signal; the % refers to the signal ratio;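 note: potency is the fitted concentration of half-maximal effect; plate controls were basal doxycycline-induced cells for no effect and cells given 10 µM MG132 for full effect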
#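 Doxycycline induced both beetle luciferases in TMD8 lymphoma cells; IKK-driven degradation limits the IkappaBalpha-fused green signal, while red luminescence normalises for cell number and nonspecific effects. Compounds tested up to 46 uM, 4 hrs.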
# TDP1 cell noCPT = qHTS for Inhibitors of human tyrosyl-DNA phosphodiesterase 1 (TDP1): qHTS in cells in absence of CPT; 420,000 compounds, 15% hits; DT40 Tdp1-/- hTDP1 cells, no CPT, ATP luminescence, 48 h; Potency, µM (series often up to 46.2 µM), for the others: top-dose activity change, negative = growth inhibition, usual class: inhibitors; note: potency is the fitted concentration of half-maximal effect; % is set by controls: 0 for no effect and ±100 for the full control effect; nearly all actives have a fitted effect of over 55% in size
#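 Cells were dispensed at 400 per well, compounds added by pin tool, plates incubated ≥48 hr at 37 °C, then CellTiter-Glo added for 30 min at room temperature before luminescence reading. Line: DT40 Tdp1-/- complemented with hTDP1; camptothecin omitted.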
# SW480 rereplic = induces DNA re-replication in SW480 colon adenocarcinoma cells; Potency, µM (doses to about 46.1 µM), for the others: at the highest dose re-replication activation, actives largely listed as activators; 340,000 compounds, 1.8% hits; AID 624297; SW480 DNA re-replication, Hoechst DNA content imaging, 48 h; note: potency is the fitted concentration of half-maximal effect; % of control where 0% means no effect; nearly all actives have a fitted effect of over 55% in size
#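 Readout is total intensity of Hoechst-stained nuclei, excited at 405 nm and collected at 500-530 nm. Compound treatment lasted 48 hr at 37 C in 5% CO2 before staining.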
# The depositor's hits bear a star; u = inconclusive; x = not tested or not shown; [ ] = remark or other dose. Unless noted, calls come from the whole dose curve; as a rule, active = well fitted curve in the direction sought with a large enough effect; inconclusive = small, poorly fitted or top-dose-only effect, or another doubt; inactive = no such curve, though single readings can be large; an effect the other way counts as inactive or inconclusive.
SMILES,MCF10A rerep,DT40 TDP1 CPT,IL-1B inflam inh,Chronic BCR inh,TDP1 cell noCPT,SW480 rereplic
CCN1C[C@]2(C)CC[C@H](O)[C@]34C1[C@H](C[C@H]23)[C@@]1(O)C[C@H](OC)[C@H]2C[C@@H]4[C@@H]1C2O (some centres not stated),-9%,-6%,21,7%,-2%,-23%
O=C(c1ccco1)N1CCC[C@@]2(CCN(Cc3ccncc3)C2)C1,x,-8%,x,x,-13%,x
Cc1ccccc1C(=O)N1Cc2ccccc2-n2nncc2C1,x,u,29,x,u,x
Cn1cnc(CCN)c1,-4%,6%,2,x,-15%,-83%
Cc1[nH]c2ccc(OCc3ccccc3)cc2c1CCN,2%,15µM*,x,u,13µM*,5%
C[C@@]12CCC(OS(=O)(=O)O)C[C@@H]1CCC1C2CC[C@]2(C)C(=O)CCC12 (some centres not stated),x,-2%,x,x,2%,x
O=C1NCN(c2ccccc2)C12CCN(C(c1ccnc3ccccc13)c1nnnn1-c1ccc3c(c1)OCCO3)CC2 (configuration not stated),x,u,-24,x,16µM*,x
O=C(COc1ccc(Cl)cc1)N(c1ccc(Cl)cc1)C1CN2CCC1CC2 (configuration not stated),0%,u,-95*,u,16µM*,0%
O=C1NCN(c2ccccc2)C12CCN(C(c1ccnc3ccccc13)c1nnnn1C1CCCC1)CC2 (configuration not stated),x,u,-4,x,u,x
O=C1NC(=O)C(C2CCOC2=O)N1 (configuration not stated),x,-4%,6,x,0%,x
COc1ccc(OC)c(N2C(=O)NC(=O)/C(=C/c3ccc([N+](=O)[O-])s3)C2=O)c1,-8%,16µM*,-73*,16%,16µM*,-13%
Cc1ncc(CO)c2c1Oc1nc(-c3ccccc3Cl)nc(SCc3ccccc3F)c1C2,x,15µM*,x,x,15µM*,x
C=CCN1CCc2cccc3c2C1Cc1ccc(O)c(O)c1-3 (configuration not stated),x,13µM*,x,x,5.2µM*,x
CN1[C@H]2CC(OC(=O)[C@H](CO)c3ccccc3)C[C@H]1[C@H]1O[C@H]12 (some centres not stated),2%,x,x,x,x,-7%
O=C1C(Br)C2CCC1C2C(=O)O (configuration not stated),x,-2%,3,x,0%,x
Cc1cc(C)cc(Nc2nc3ccc(C)cc3n3cnnc23)c1,u,-25%,-6,0%,u,5%
Cc1cc(O)c2c(c1)OC(C)(C)C1=C2CC(C)CC1 (configuration not stated),17%,u,53,u,-18%,7%
CC(C)C(O)(C(=O)OC[C@@H]1CC[N+]2([O-])CCCC12)C(C)O (some centres not stated),x,-5%[9.04 µM],x,x,5%[9.04 µM],x
O=[N+]([O-])c1ccc(-c2ccccc2)c([As](=O)(O)O)c1,23µM*,13µM*,-18,u,9.2µM*,16%
C[N+]1([O-])CCC[C@@H]1c1cccnc1 (some centres not stated),x,3%,x,x,-19%,x
O=C(Nc1ccon1)c1cccn(Cc2cccc([N+](=O)[O-])c2)c1=O,x,u,x,18%,u,x
Cn1cccc1/C=C1\C(=O)NC(=O)N(Cc2ccco2)C1=O,1%,9.2µM*,79,u,u,3%
c1cc2ccc3cccc4ccc(c1)c2c34,x,-9%[92.5 µM],x,x,-21%[92.5 µM],x
O=C1NC(=O)N(c2ccccc2)C(=O)/C1=C/C=C/c1ccco1,u,4.6µM*,-100*,u,4.6µM*,15µM*
